Source: PubChem BioAssay (Tox21)
Unmarked numbers belong to inactive results. Results filed as inconclusive are left out. A call without a number means that no potency is given here. Activity calls are given as the source filed them. The call rests on the fitted dose curve; in most records, active means well fitted curve in the direction sought with a large enough effect in the repeat runs; inconclusive means weak or mixed curves; inactive means no such curve, though single readings can be large; an effect the other way counts as inactive or inconclusive.

What was measured:
[1] = Human pregnane X receptor (PXR) small molecule agonists, qHTS cell viability counter screen (AID 1346977); further: nearly all actives have a fitted effect of over 50% in size; further: potency means the concentration at half of the fitted maximal effect
In short: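 Same-well viability read: CellTiter-Fluor added after 23 hr compound exposure, fluorescence measured 1 hr later. Cells were PXR-Luc HepG2 seeded at 2,000/well in 5% charcoal-stripped FBS medium, rested 5 hr before dosing at 37 C.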

[2] = Caspase-3/7 induction in HepG2 cells by small molecules, qHTS assay (AID 1346978); further: nearly all actives have a fitted effect of over 15% in size
In short: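 Wild-type HepG2 cells (2,000/well) were settled 5 h at 37 C, 5% CO2, then exposed to compounds in DMSO for 17 h. Caspase-3/7 activity was read by luminescence 30 min after adding Caspase-Glo 3/7 reagent at room temperature.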

[3] = Caspase-3/7 induction in CHO-K1 cells by small molecules, qHTS cell viability counter screen (AID 1346979); further: nearly all actives have a fitted effect of over 35% in size; further: potency means the concentration at half of the fitted maximal effect
In short: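 Cytotoxicity counter screen: CellTiter-Fluor added to compound-treated wild-type CHO-K1 cells at 16 h (37C, 5% CO2), fluorescence measured 1 h later; same wells as caspase-3/7 measurement.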

[4] = Caspase-3/7 induction in CHO-K1 cells by small molecules, qHTS assay (AID 1346980); further: nearly all actives have a fitted effect of over 15% in size
In short: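 Wild-type cells were seeded at 1,500 per well and settled 5 hr at 37 C, 5% CO2, then exposed to DMSO-dissolved compounds for 17 hr. Caspase-Glo 3/7 reagent was added, and luminescence was read after 30min at room temperature.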

[5] = molecular target: Nuclear receptor subfamily 1 group I member 2 (Homo sapiens) (UniProt O75469); assay: Human pregnane X receptor (PXR) small molecule agonists, qHTS assay (AID 1346982); further: nearly all actives have a fitted effect of over 35% in size; further: potency means the concentration at half of the fitted maximal effect
In short: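 PXR-Luc HepG2 cells (CYP3A4 promoter-driven luciferase) were seeded in medium with 5% charcoal-stripped FBS, left 5 hr at 37 C, then exposed to compounds in DMSO for 24 hr. Luminescence was read after ONE-Glo addition.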

[6] = molecular target: Cytochrome P450 2D6 (Homo sapiens) (UniProt P10635); assay: Cytochrome P450 Family 2 Subfamily D Member 6 (CYP2D6) small molecule antagonists: luciferase reporter qHTS assay (AID 1671196); further: nearly all actives have a fitted effect of over 50% in size; further: potency means the concentration at half of the fitted maximal effect
In short: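 CYP2D6 enzyme–substrate mix was held with compound for 10 min at room temperature, then NADPH regeneration solution was added and the reaction ran 1 h at room temperature. Luciferin product was detected by luminescence after 20 min with detection reagent.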

[7] = molecular target: Nuclear receptor subfamily 1 group I member 2 (Rattus norvegicus) (UniProt Q9R1A7); assay: Rat pregnane X receptor (rPXR) activation by small molecules, qHTS assay (AID 1346983); details: rPXR luciferase reporter cells, One-Glo luminescence, 24 h; max activation: hits give high values; further: nearly all actives have a fitted effect of over 20% in size; further: potency means the concentration at half of the fitted maximal effect
In short: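 Cell-based rPXR luciferase reporter assay, 2,000 cells per well, rested 5hr at 37 C before compound addition in DMSO, then 24 hr at 37 C. One-Glo reagent was added and luminescence read after 30 min at room temperature.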

[8] = molecular target: Nuclear receptor subfamily 1 group I member 2 (Homo sapiens) (UniProt O75469); assay: CYP3A4 induction through human pregnane X receptor (PXR) by small molecules, qHTS assay (AID 1346984); further: nearly all actives have a fitted effect of over 40% in size
In short: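 DPX-2 cells (HepG2 co-transfected with PXR and CYP3A4 promoter-luciferase) treated with compounds 24 h at 37C; luciferin-IPA CYP3A4 substrate 3uM final added for 3 h, then One-Glo; luminescence read. qHTS format.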

[9] = Caspase-3/7 induction in HepG2 cells by small molecules, qHTS cell viability counter screen (AID 1346981); further: series mostly up to about 92 µM; nearly all actives have a fitted effect of over 30% in size
In short: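 Wild-type HepG2 cells (2,000/well) were allowed to settle for 5 hr at 37 C, 5% CO2, then dosed with compounds in DMSO by pin transfer. After 16 hr at 37 C, CellTiter-Fluor was added and fluorescence read 1 hr later.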

[10] = molecular target: Nuclear receptor subfamily 1 group I member 2 (Homo sapiens) (UniProt O75469); assay: Human pregnane X receptor (PXR) activation by small molecules, qHTS assay (AID 1346985); further: nearly all actives have a fitted effect of over 40% in size
In short: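 DPX-2 cells (HepG2 co-transfected with a PXR response element and a CYP3A4-promoter luciferase construct) were seeded at 2,000 per well, rested 5 hr at 37C, then exposed to DMSO-dissolved compounds for 24 hr. Activation was read as luciferase luminescence.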

Nuclear receptor subfamily 1 group I member 2 (Rattus norvegicus), sequence (Q9R1A7 whole entry, looked up): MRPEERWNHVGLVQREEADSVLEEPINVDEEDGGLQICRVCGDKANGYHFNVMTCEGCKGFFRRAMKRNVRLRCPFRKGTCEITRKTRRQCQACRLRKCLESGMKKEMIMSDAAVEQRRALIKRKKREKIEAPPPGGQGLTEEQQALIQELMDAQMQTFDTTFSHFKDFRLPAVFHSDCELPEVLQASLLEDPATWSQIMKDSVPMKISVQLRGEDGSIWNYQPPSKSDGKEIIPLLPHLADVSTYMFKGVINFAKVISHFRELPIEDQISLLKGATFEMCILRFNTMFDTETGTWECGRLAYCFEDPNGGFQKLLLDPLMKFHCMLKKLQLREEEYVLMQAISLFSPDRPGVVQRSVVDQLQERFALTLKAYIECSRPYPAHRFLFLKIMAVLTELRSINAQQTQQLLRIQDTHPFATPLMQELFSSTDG
Cytochrome P450 2D6 (Homo sapiens), sequence (P10635 whole entry, looked up): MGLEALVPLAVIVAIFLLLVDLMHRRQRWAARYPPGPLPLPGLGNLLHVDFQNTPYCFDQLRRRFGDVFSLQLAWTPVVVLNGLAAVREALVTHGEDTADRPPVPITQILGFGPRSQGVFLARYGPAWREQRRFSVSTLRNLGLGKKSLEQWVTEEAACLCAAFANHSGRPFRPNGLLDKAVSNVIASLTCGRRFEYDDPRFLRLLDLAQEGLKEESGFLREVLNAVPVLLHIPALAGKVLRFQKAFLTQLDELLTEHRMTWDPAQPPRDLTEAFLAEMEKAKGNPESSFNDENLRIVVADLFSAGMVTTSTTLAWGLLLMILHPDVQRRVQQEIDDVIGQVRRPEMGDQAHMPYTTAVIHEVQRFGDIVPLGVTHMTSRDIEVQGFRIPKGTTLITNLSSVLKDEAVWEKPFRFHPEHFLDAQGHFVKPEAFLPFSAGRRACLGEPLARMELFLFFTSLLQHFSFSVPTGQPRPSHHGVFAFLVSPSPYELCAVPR
Nuclear receptor subfamily 1 group I member 2 (Homo sapiens), sequence (O75469 whole entry, looked up): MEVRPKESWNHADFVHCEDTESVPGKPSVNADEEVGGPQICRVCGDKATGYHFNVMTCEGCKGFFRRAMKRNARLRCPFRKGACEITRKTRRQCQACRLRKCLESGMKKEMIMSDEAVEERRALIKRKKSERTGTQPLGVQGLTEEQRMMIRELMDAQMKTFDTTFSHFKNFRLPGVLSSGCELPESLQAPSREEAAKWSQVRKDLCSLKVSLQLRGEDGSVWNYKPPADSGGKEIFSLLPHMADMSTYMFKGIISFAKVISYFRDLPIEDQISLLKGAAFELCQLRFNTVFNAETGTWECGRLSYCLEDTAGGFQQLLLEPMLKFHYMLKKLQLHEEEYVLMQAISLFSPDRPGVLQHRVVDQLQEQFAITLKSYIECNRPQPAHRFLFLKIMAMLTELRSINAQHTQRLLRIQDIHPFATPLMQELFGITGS

SMILES	Potency [1]	outcome [2]	Potency [3]	Potency [4]	Potency [5]	Potency [6]	max activation [7] [%]	Potency [8]	Potency [9]	Potency [7]	Potency [10]
O=C(NS(=O)(=O)/C=C/c1cccs1)c1ccc(F)cc1Br	inactive	inactive	inactive	inactive	30.6 µM (active)	inactive					
N[C@H]1C(O)O[C@H](CO)[C@H](O)[C@@H]1O (stereo partly specified)	inactive	inactive	inactive	inactive		inactive					
CCCCOC(O)CC (stereo unspecified)	inactive	inactive	inactive	inactive	inactive	inactive					
CCOC(=O)C1=NN(c2ccccc2)C(=O)C1	inactive	inactive	inactive			inactive					
CC(=O)NCCCS(=O)(=O)O	inactive	inactive	inactive		inactive		-4.66	inactive			
Oc1ccc(O)c2c(O)cccc12	inactive	inactive	inactive	inactive	inactive	inactive					
CCN(CC)CCOc1ccc2c(c1)C(=O)c1cc(OCCN(CC)CC)ccc1-2	13.3 µM (active)	inactive	26.6 µM (active)				2.03	inactive			
C=C(C)C(=O)OCCN(C)C	inactive	inactive	inactive		inactive	inactive			inactive		
CC/C(=C\C(=N/O)C(N)=O)C(C)[N+](=O)[O-] (stereo unspecified)	inactive	inactive	inactive	inactive	inactive	inactive					
O=C1Nc2cc(Cl)ccc2Oc2ccccc21	inactive	inactive	inactive	inactive	inactive	inactive					
CCCC[C@H]1CN(CC2CCOCC2)C(=O)OC12CCN(C1(C)CCN(C(=O)c3c(C)ncnc3C)CC1)CC2	inactive	inactive	inactive		inactive						
CCC(=O)OC(C)(C)C1CC=C(C)CC1 (stereo unspecified)	inactive	inactive	inactive		inactive				inactive		
O=C(O)c1cn(C2CC2)c2cc(Cl)c(F)cc2c1=O	inactive	inactive	inactive		inactive	inactive					
CCCCOc1cc(C(=O)OCCN(CC)CC)ccc1N	inactive	inactive	inactive	inactive			-4.73				
COc1ccc(C(C)=O)cc1	inactive	inactive	inactive	inactive	inactive	inactive					
CC[C@]12CCCN3CCc4c(n(c5ccccc45)C(=O)C1)[C@@H]32	inactive	inactive	26.6 µM (active)	inactive		0.155 µM (active)				8.91 µM (active)	

SMILES	Potency [1]	outcome [2]	Potency [3]	Potency [4]	Potency [5]	Potency [6]	max activation [7] [%]	Potency [8]	Potency [9]	Potency [7]	Potency [10]
CN(C)CCCOc1nn(Cc2ccccc2)c2ccccc12	26.6 µM (active)	inactive		inactive					inactive		
COC(Cc1ccccc1)OC	inactive	inactive	inactive		inactive	inactive			inactive		
Cc1occc1S	inactive	inactive		inactive	61.1 µM (active)				inactive		
CCCC(=O)OCC	inactive	inactive		inactive	inactive				inactive		
CCN(CC)CCOC(=O)C1(c2ccccc2)CCCC1	inactive	inactive	inactive			1.38 µM (active)	1.06	inactive	inactive		
CC(C)=CCCC(C)CC=O (stereo unspecified)	inactive	inactive	inactive						inactive		
CCCCC(CC)(CO)CO	inactive	inactive	inactive	inactive	inactive	inactive					
C=CC[N+]1([C@H]2C[C@H]3[C@@H]4CC[C@H]5C[C@H](OC(C)=O)[C@@H](N6CCCCC6)C[C@]5(C)[C@H]4CC[C@]3(C)[C@H]2OC(=O)CC)CCCCC1	inactive	inactive	inactive		inactive				inactive		
COCCCCCCCCOCCC[Si](C)(O[Si](C)(C)C)O[Si](C)(C)C	30.6 µM (active)	inactive	13.7 µM (active)	inactive	12.2 µM (active)	inactive					
CC(C)NCC(O)COc1ccc(CC(N)=O)cc1 (stereo unspecified)	inactive	inactive		inactive	inactive				inactive		
OCCC1CCCCN1 (stereo unspecified)	inactive	inactive		inactive	inactive				inactive		
CCCCOCCOCCOCCOCCO	inactive	inactive		inactive	inactive				inactive		
CCN(CC)C(C)=O	inactive	inactive		inactive	inactive				inactive		
COC(=O)C(C)=O	inactive	inactive		inactive	inactive	inactive			inactive		
COc1ccc2[nH]c(S(=O)Cc3ncc(C)c(OC)c3C)nc2n1 (stereo unspecified)	inactive	inactive		inactive	18.8 µM (active)			inactive	inactive		
O=C(O)COC(=O)Cc1ccccc1Nc1c(Cl)cccc1Cl	inactive	inactive		inactive	inactive	inactive	-0.166	inactive	inactive		inactive
